Compound activity (PubChem)
AMA1 RON2 block: disrupts binding of P. falciparum AMA1 to RON2; AlphaScreen AMA1-biotinylated RON2 peptide binding; Potency, µM (highest dose often 58.2 µM), without a hit: at the top dose activity change, negative = inhibition, usual class: inhibitors; hit rate 0.2% among 360,000; active = well fitted inhibition curve with a large enough effect; inconclusive = small, poorly fitted or top-dose-only effect; inactive = no such curve, though single readings can be large or run the other way;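 note: potency is the fitted concentration of half-maximal effect; 0% = vehicle wells and -100% = peptide control; nearly all actives have a fitted effect of over 45% in size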
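AMA1 (3D7) with his tag at 25 nM final met compounds first, then biotinylated RON2 peptide at 25 nM; detection used donor plus acceptor beads, 10 µg/mL apiece, read by AlphaScreen after 30 min at room temperature.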
Marburg entry inh: Marburg virus entry inhibition; Potency, µM (highest dose often 37.8 µM), for inactives: at the highest dose activity change, negative = inhibition, most hits filed as inhibitors; hit rate 1.8% among 300,000; Marburg virus pseudotyped entry inhibition, cell reporter; calls by dose curve; tested in HEK293 cells; note: potency is the fitted concentration of half-maximal effect; % is set by controls: 0 for no effect and ±100 for the full control effect
Shiga toxin inh: inhibitors of Shiga toxin in Vero cells; Vero cells, Shiga toxin protein synthesis inhibition reporter; inhibition, % at 38.7 µM; hit rate 9.2% among 290,000; in the data active = inhibition mostly above about 28%, no sharp cut-off; inactive = mostly below about 43%; note: 0% is about no effect
Cycloheximide cs: counter-screen for Shiga toxin inhibitors: cycloheximide protein synthesis inhibition; cell reporter, cycloheximide protein synthesis inhibition counterscreen; max response, %; hit rate 12% among 300,000; in the data active = max response mostly above about 13%, no sharp cut-off; inactive = mostly below about 14%; note: read at 38.3 µM for the half of the compounds with a filed dose; 0% is about no effect
Lassa entry inh: Lassa virus entry inhibition. Lassa virus pseudotype entry inhibition, cell reporter. Potency, µM (top dose mostly 37.9 µM), without a hit: top-dose activity change, negative = inhibition, actives largely listed as inhibitors. hit rate 1.2% among 300,000. AID 540256; calls by dose curve; tested in HEK293 cells; note: potency is the fitted concentration of half-maximal effect; % is set by controls: 0 for no effect and ±100 for the full control effect; nearly all actives have a fitted effect of over 50% in size
* = called active by the depositor; [ ] = remark or other dose. The sample as a whole holds a higher share of hits than the screen did.

How did FC(F)(F)c1cccc(-c2nc3nc(Cl)c(Cl)nc3[nH]2)c1 do in these assays?
AMA1 RON2 block: 0%; Shiga toxin inh: 102*; Cycloheximide cs: 50*

Results for O=C(/C=C/c1cc(Br)ccc1F)OCC(=O)N1CCCC1 ?
AMA1 RON2 block: 12%[11.6 µM]; Marburg entry inh: inconclusive; Lassa entry inh: 10%

How did O=C(NN=C(Cc1ccccc1)Cc1ccccc1)c1ccncc1 do in these assays?
AMA1 RON2 block: 90%; Shiga toxin inh: 21; Cycloheximide cs: 8.0*

How did Cc1cccc(Nc2nc(N)c([N+](=O)[O-])c(N3CCC(C)CC3)n2)c1 do in these assays?
AMA1 RON2 block: -23%; Marburg entry inh: inconclusive; Shiga toxin inh: -3; Cycloheximide cs: -5; Lassa entry inh: inconclusive

What do the screens show for `O=C(COC(=O)c1cncc(Br)c1)NC1CC1`?
AMA1 RON2 block: 7%; Marburg entry inh: 7%; Shiga toxin inh: -14; Cycloheximide cs: 16*; Lassa entry inh: 22%

Results for COc1ccc(Cn2c(O)c(/C=N/NC(=O)c3ccncc3)c(=O)[nH]c2=O)cc1 ?
AMA1 RON2 block: 44%; Marburg entry inh: 9%[46.1 µM]; Shiga toxin inh: -6; Cycloheximide cs: -3; Lassa entry inh: 2%[46.1 µM]

How did Cc1[nH]n(-c2ccccc2)c(=O)c1C(=O)Nc1ccccc1 do in these assays?
AMA1 RON2 block: -11%; Marburg entry inh: 11%[46.1 µM]; Shiga toxin inh: 31; Cycloheximide cs: 16*; Lassa entry inh: 14%[46.1 µM]

Results for CC(C)NC(=O)CSc1ncccc1-c1nc2ccccc2[nH]1 ?
AMA1 RON2 block: 0%; Shiga toxin inh: 24; Cycloheximide cs: 13*

Results for O=C(CCCc1nc2ccccc2s1)Nc1ccccc1 ?
AMA1 RON2 block: 4%; Marburg entry inh: 16%[46.1 µM]; Shiga toxin inh: 24; Cycloheximide cs: 24; Lassa entry inh: -8%[46.1 µM]

Results for CC1CCC/C(=N\NC(=O)c2ccncc2)C1 (stereo not drawn) ?
AMA1 RON2 block: 21%; Marburg entry inh: 16%; Shiga toxin inh: 28; Cycloheximide cs: -1; Lassa entry inh: -2%

Results for COc1ccc(Nc2nc3ccccc3c(=O)s2)c(OC)c1 ?
AMA1 RON2 block: 95%; Marburg entry inh: -5%; Shiga toxin inh: 18; Cycloheximide cs: -3; Lassa entry inh: 0%

How did Cc1ccc(CNc2ncnc3c2cnn3C2CCCCO2)cc1 (stereo not drawn) do in these assays?
AMA1 RON2 block: 2%; Marburg entry inh: -3%[46.1 µM]; Lassa entry inh: -17%[46.1 µM]

What do the screens show for `Cn1nc(OC(=O)Nc2ccccc2)cc1C(F)(F)F`?
Marburg entry inh: -2%; Shiga toxin inh: 37*; Cycloheximide cs: 28*

What do the screens show for `Cc1ccsc1C(=O)Nc1nnc(-c2ccco2)o1`?
AMA1 RON2 block: 5%; Marburg entry inh: -13%; Shiga toxin inh: 14; Cycloheximide cs: 18*; Lassa entry inh: -3%

How did CCC(=O)Nc1nc(C)c(-c2csc(Nc3cccc(O)c3)n2)s1 do in these assays?
AMA1 RON2 block: -1%; Shiga toxin inh: 50*; Cycloheximide cs: 36*

Results for COc1ccc(-c2ccc3nnc(SCC(N)=O)n3n2)cc1 ?
AMA1 RON2 block: -5%; Marburg entry inh: -20%[46.1 µM]; Shiga toxin inh: 18; Cycloheximide cs: 7; Lassa entry inh: -7%

What do the screens show for `COc1ccc(C(=O)NC23CC4CC(CC(C4)C2)C3)cc1`?
AMA1 RON2 block: 5%; Shiga toxin inh: 16; Cycloheximide cs: 4

How did CCCc1c(C)nn(-c2ncccc2[N+](=O)[O-])c1C do in these assays?
AMA1 RON2 block: -6%; Marburg entry inh: 4%[46.1 µM]; Shiga toxin inh: -3; Cycloheximide cs: 1; Lassa entry inh: 8%[46.1 µM]

What do the screens show for `CC(=O)C1=C(C)NC(SCC(=O)c2ccc(F)cc2)=C(C#N)C1CC(C)C` (stereo not drawn)?
AMA1 RON2 block: -5%[2.32 µM]; Marburg entry inh: -21%; Shiga toxin inh: 88*; Cycloheximide cs: 63*; Lassa entry inh: inconclusive

What do the screens show for `CCOC(=O)c1c(N)sc2c1CCC1C(=O)N(C3CCCCC3)C(=O)C21` (stereo not drawn)?
AMA1 RON2 block: -19%; Marburg entry inh: -24%; Shiga toxin inh: 49; Cycloheximide cs: 32*; Lassa entry inh: 7%

How did Cn1c(-c2ccc3ccccc3n2)[n+](C)c2ccccc21 do in these assays?
AMA1 RON2 block: -13%; Marburg entry inh: -17%[46.1 µM]; Shiga toxin inh: 72*; Cycloheximide cs: 53*; Lassa entry inh: -14%

What do the screens show for `COc1ccc(OC)c(-c2csc(NC(=O)Cc3ccc(F)cc3)n2)c1`?
AMA1 RON2 block: -17%; Marburg entry inh: inconclusive; Shiga toxin inh: 36; Cycloheximide cs: 17; Lassa entry inh: inconclusive

Results for CN1CCC(N(C)C(=O)c2ccc(Cl)c(S(=O)(=O)Nc3cc(Cl)ccc3Cl)c2)CC1 ?
AMA1 RON2 block: -3%

How did C=C(C)CNC(=O)CCc1nnc(C2(c3ccc(Cl)cc3)CCC2)o1 do in these assays?
AMA1 RON2 block: 4%; Shiga toxin inh: 75*; Cycloheximide cs: 44*

What do the screens show for `CC(NC(=O)C(=O)NCCN1CCN(C(=O)c2ccccc2Br)CC1)c1ccccc1` (stereo not drawn)?
AMA1 RON2 block: -2%; Marburg entry inh: 11%[46.1 µM]; Shiga toxin inh: -6; Cycloheximide cs: 10; Lassa entry inh: 15%[46.1 µM]

How did CC(=O)OCC(C)n1[nH]c2ccccc2c1=O (stereo not drawn) do in these assays?
AMA1 RON2 block: 18%

How did CC(C)CCN1C(=O)c2ccccc2CC1(C)C(=O)NC1CCCCC1 (stereo not drawn) do in these assays?
Marburg entry inh: -20%[46.1 µM]

What do the screens show for `COc1c(Cl)cccc1-c1cn2ccccc2n1`?
AMA1 RON2 block: -12%; Marburg entry inh: inconclusive; Shiga toxin inh: 57; Cycloheximide cs: 35*; Lassa entry inh: inconclusive

Results for Cc1csc(NC(=O)c2ccc(Cl)cc2[N+](=O)[O-])n1 ?
AMA1 RON2 block: 2%; Marburg entry inh: inconclusive; Shiga toxin inh: 128*; Cycloheximide cs: 46*; Lassa entry inh: -19%

Results for CCc1nnc(NC(=O)CSc2nnnn2C)s1 ?
AMA1 RON2 block: 15%; Marburg entry inh: -2%; Shiga toxin inh: 4; Cycloheximide cs: -1; Lassa entry inh: 2%

Results for Cc1ccc(NC(=O)Nc2ncccc2C)cc1 ?
AMA1 RON2 block: 5%; Marburg entry inh: 0%; Shiga toxin inh: 106*; Cycloheximide cs: 63*; Lassa entry inh: inconclusive

What do the screens show for `Cc1cccc(OCCn2c(=O)oc3ccc(C)cc32)c1`?
AMA1 RON2 block: 36%; Marburg entry inh: -13%[46.1 µM]; Shiga toxin inh: 79*; Cycloheximide cs: 42*; Lassa entry inh: -9%[46.1 µM]

What do the screens show for `Cc1ccc(NC(=O)c2c(C(F)(F)F)nn(C)c2SCc2ccc(Cl)cc2)cc1C`?
AMA1 RON2 block: 36%; Marburg entry inh: inconclusive; Shiga toxin inh: 46*; Cycloheximide cs: 22*; Lassa entry inh: 7%

How did CCn1c(CNC(=O)c2cccc(C)c2)nnc1SCC(=O)N1CCOCC1 do in these assays?
AMA1 RON2 block: 15%; Marburg entry inh: inconclusive; Shiga toxin inh: -19; Cycloheximide cs: -3; Lassa entry inh: -5%

Results for CN1CCN(c2ccc(NC(=O)c3sc4ccccc4c3Cl)cc2)CC1 ?
AMA1 RON2 block: -28%; Marburg entry inh: inconclusive; Shiga toxin inh: 82*; Cycloheximide cs: 43*; Lassa entry inh: inconclusive

What do the screens show for `CC(=O)c1cccc(NC(=O)CCc2nc3sc4c(c3c(=O)[nH]2)CCCC4)c1`?
AMA1 RON2 block: 7%; Marburg entry inh: 10%; Lassa entry inh: inconclusive
